This note sets out measurements from PubChem BioAssay (NCATS).

Test [1] can be described thus: Quantitative High-Throughput drug screen in 47 multiple myeloma cell lines against the NCATS MIPE library collection: H1112_PLB cell viability assay (AID 1918967; also: nearly all actives have a fitted effect of over 30% in size; also: potency is read from the fitted curve at half-maximal effect). A digest of the protocol:
(§1)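 Relative luminescence from CellTiter-Glo served as the viability signal, referenced to DMSO-treated (100%) and cell-free medium (0%) controls. Treatment lasted 48 hours at 37C with 500 cells per well.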

Test [2] can be described thus: Quantitative High-Throughput drug screen in 47 multiple myeloma cell lines against the NCATS MIPE library collection: KMS27_JCRB cell viability assay (AID 1918970). Also: nearly all actives have a fitted effect of over 30% in size. Also: potency is read from the fitted curve at half-maximal effect. A digest of the protocol:
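Each line is seeded at 500 cells per well and treated with library compounds for 48 hours under 37 °C, 5% CO2. CellTiter-Glo is then added for 5 min at room temperature before median relative luminescence is recorded.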

Test [3] is described as follows: Quantitative High-Throughput drug screen in 47 multiple myeloma cell lines against the NCATS MIPE library collection: KMS12PE_JCRB cell viability assay (AID 1918972). Also: nearly all actives have a fitted effect of over 30% in size. Also: potency is read from the fitted curve at half-maximal effect. A digest of the protocol: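 Myeloma cells (500 per well) were exposed to MIPE 4.0 compounds by pin transfer and incubated 48 hours at 37C, 5% CO2. Viability was read as ATP by CellTiter-Glo luminescence, normalised to DMSO (100%) and media-only (0%) wells.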

A short description of test [4]: Quantitative High-Throughput drug screen in 47 multiple myeloma cell lines against the NCATS MIPE library collection: KMS20_JCRB cell viability assay (AID 1918973). Also: nearly all actives have a fitted effect of over 45% in size. Also: potency is read from the fitted curve at half-maximal effect. A digest of the protocol: as §1
A short description of test [5]: Quantitative High-Throughput drug screen in 47 multiple myeloma cell lines against the NCATS MIPE library collection: KMS26_JCRB cell viability assay (AID 1918975). Also: nearly all actives have a fitted effect of over 45% in size. Also: potency is read from the fitted curve at half-maximal effect. A digest of the protocol:
(§2)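 Steps: seed 500 cells per well; pin-transfer MIPE 4.0 library; incubate 48 h at 37C, 5% CO2, humidified; add CellTiter-Glo, 5 min room temperature; read luminescence.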

Test [6] can be described thus: Quantitative High-Throughput drug screen in 47 multiple myeloma cell lines against the NCATS MIPE library collection: MOLP8_DSMZ cell viability assay (AID 1918977). Also: nearly all actives have a fitted effect of over 45% in size. Also: potency is read from the fitted curve at half-maximal effect. A digest of the protocol:
(§3)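 Myeloma cells (500/well) treated with MIPE 4.0 compounds for 48 h at 37 °C, 5% CO2. Viability read as ATP via CellTiter-Glo luminescence after 5 min at RT; DMSO-only wells = 100%, media-only = 0% viability.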

A short description of test [7]: Quantitative High-Throughput drug screen in 47 multiple myeloma cell lines against the NCATS MIPE library collection: NCIH929_DSMZ cell viability assay (AID 1918978). Also: nearly all actives have a fitted effect of over 35% in size. Also: potency is read from the fitted curve at half-maximal effect. A digest of the protocol:
as §3

Test [8] in a line: Quantitative High-Throughput drug screen in 47 multiple myeloma cell lines against the NCATS MIPE library collection: OCIMY1_PLB cell viability assay (AID 1918979). Also: nearly all actives have a fitted effect of over 35% in size. Also: potency is read from the fitted curve at half-maximal effect. A digest of the protocol:
as §3

Test [9] in a line: Quantitative High-Throughput drug screen in 47 multiple myeloma cell lines against the NCATS MIPE library collection: MM1S_ATCC cell viability assay (AID 1918980). Also: nearly all actives have a fitted effect of over 45% in size. Also: potency is read from the fitted curve at half-maximal effect. A digest of the protocol:
as §3

Test [10] is described as follows: Quantitative High-Throughput drug screen in 47 multiple myeloma cell lines against the NCATS MIPE library collection: LP1_DSMZ cell viability assay (AID 1918982). Also: nearly all actives have a fitted effect of over 35% in size. A digest of the protocol:
as §3

Test [11] is described as follows: Quantitative High-Throughput drug screen in 47 multiple myeloma cell lines against the NCATS MIPE library collection: L363_DSMZ cell viability assay (AID 1918984). Also: nearly all actives have a fitted effect of over 40% in size. Also: potency is read from the fitted curve at half-maximal effect. A digest of the protocol: as §3
Test [12] in a line: Quantitative High-Throughput drug screen in 47 multiple myeloma cell lines against the NCATS MIPE library collection: KMS34_JCRB cell viability assay (AID 1918985). Also: nearly all actives have a fitted effect of over 40% in size. A digest of the protocol: as §3
The nature of test [13]: Quantitative High-Throughput drug screen in 47 multiple myeloma cell lines against the NCATS MIPE library collection: OCIMY7_PLB cell viability assay (AID 1918987). Also: nearly all actives have a fitted effect of over 65% in size. Also: potency is read from the fitted curve at half-maximal effect. In outline:
as §3

Test [14] can be described thus: Quantitative High-Throughput drug screen in 47 multiple myeloma cell lines against the NCATS MIPE library collection: Karpas25_ECACC cell viability assay (AID 1918968; also: nearly all actives have a fitted effect of over 35% in size; also: potency is read from the fitted curve at half-maximal effect). A digest of the protocol:
as §1

A short description of test [15]: Quantitative High-Throughput drug screen in 47 multiple myeloma cell lines against the NCATS MIPE library collection: KMS21BM_JCRB cell viability assay (AID 1918974). Also: potency is read from the fitted curve at half-maximal effect. Conditions: ATP luminescence, 48 h; viability: at 45.8 µM (top of the series) unless noted. A digest of the protocol:
as §1

Test [16] in a line: Quantitative High-Throughput drug screen in 47 multiple myeloma cell lines against the NCATS MIPE library collection: MMM1_PLB cell viability assay (AID 1918976). In outline: as §3
Test [17] can be described thus: Quantitative High-Throughput drug screen in 47 multiple myeloma cell lines against the NCATS MIPE library collection: MM1R_ATCC cell viability assay (AID 1918981). Also: nearly all actives have a fitted effect of over 35% in size. Also: potency is read from the fitted curve at half-maximal effect. A digest of the protocol:
as §3

The nature of test [18]: Quantitative High-Throughput drug screen in 47 multiple myeloma cell lines against the NCATS MIPE library collection: KMS28PE_JCRB cell viability assay (AID 1918983). Also: nearly all actives have a fitted effect of over 35% in size. Also: potency is read from the fitted curve at half-maximal effect. A digest of the protocol:
as §3

Test [19] is described as follows: Quantitative High-Throughput drug screen in 47 multiple myeloma cell lines against the NCATS MIPE library collection: KMS12BM_JCRB cell viability assay (AID 1918971). Also: nearly all actives have a fitted effect of over 35% in size. In outline: as §2
Test [20] can be described thus: Quantitative High-Throughput drug screen in 47 multiple myeloma cell lines against the NCATS MIPE library collection: OCIMY5_PLB cell viability assay (AID 1918988). Also: potency is read from the fitted curve at half-maximal effect; nearly all actives have a fitted effect of over 65% in size. A digest of the protocol:
as §3

Records with an inconclusive call do not appear. The source made the active and inactive calls. Calls follow the shape of the dose curve; as a rule, active = well fitted curve in the direction sought with a large enough effect; inconclusive = small, poorly fitted or top-dose-only effect, or another doubt; inactive = no such curve, though single readings can be large; an effect the other way counts as inactive or inconclusive.

For the compound `O=C(O)[C@@H](c1ccc(OCc2ccc3ccccc3n2)cc1)C1CCCC1`, the Potency result in [1], in [2], in test [3], in test [4], in test [6] and in test [7] was “inactive” in each case. For the same compound, the Potency result in [8], in test [9], in test [10], in [11] and in test [12] was “inactive” throughout. In addition, the values for the Potency in [5] and in [13] were 0.0012 µM (active) and 5.9 µM (active), respectively.
`NNCCc1ccccc1`: the Potency is 0.059 µM (active) in [1]; 8.33 µM (active) in test [14]; 14.8 µM (active) in test [3]; 13.2 µM (active) in [15]; 5.9 µM (active) in test [16]; 5.9 µM (active) in [9]. For the same compound, the results for the Potency in test [17] and in [18] were 6.62 µM (active) and 9.35 µM (active), respectively. In addition, the Potency result in test [7], in test [8] and in test [13] was “inactive” each time.
`CCCS(=O)(=O)Nc1ccc(F)c(C(=O)c2c[nH]c3ncc(Cl)cc23)c1F`: the Potency in [1] was 20.9 µM (active); in [14], 14.8 µM (active); in [3], 16.6 µM (active); in test [13], 1.32 µM (active). For the same compound, the Potency result in [5], in [8], in test [9], in test [10] and in test [12] was “inactive” throughout.
For `CS(=O)(=O)Oc1ccc2c(NC(N)=O)c(C(=O)c3ccc(Cl)cc3Cl)oc2c1`, the Potency in test [1] was 18.7 µM (active); in [14] it was 4.69 µM (active); in [3], 9.35 µM (active); in test [15], 2.35 µM (active); in test [7], 9.35 µM (active); in test [9], 2.96 µM (active). Further, the Potency in test [11] was 6.62 µM (active). Also, the Potency result in test [19], in test [5], in test [8], in test [17], in test [10] and in [18] was “inactive” in each case. For the same compound, the Potency entry in test [12] is “inactive”.
Regarding `O=C1CCCC2=C1C(c1[nH]ncc1Cl)N=C(Nc1nc3ccccc3o1)N2` (centres undefined), the Potency result in [1], in test [8], in test [17] and in test [18] was “inactive” in each case. Moreover, the Potency is 0.662 µM (active) in [14]; 1.87 µM (active) in test [3]; 4.69 µM (active) in test [16]; 5.9 µM (active) in test [7]; 8.33 µM (active) in test [13]; 23.5 µM (active) in test [20].
Consider `CCC(C)n1ncn(-c2ccc(N3CCN(c4ccc(OC[C@H]5CO[C@](Cn6cncn6)(c6ccc(Cl)cc6Cl)O5)cc4)CC3)cc2)c1=O` (some centres undefined), for which the Potency entry in test [1], in [14], in [7], in test [9] and in test [13] was “inactive” throughout. The Potency was 4.18 µM (active) in test [8], 14.8 µM (active) in test [18] and 2.96 µM (active) in test [20].
As to `CCOc1ccn(-c2ccc(F)cc2)c(=O)c1C(=O)Nc1ccc(Oc2ccnc(N)c2Cl)c(F)c1`, the Potency in test [1] was 13.2 µM (active); in test [14], 2.35 µM (active); in test [9] it was 16.6 µM (active); in test [20], 8.33 µM (active). The Potency result in test [5] and in test [8] was “inactive” in each case.
With `CCCc1nc2c(C)cc(-c3nc4ccccc4n3C)cc2n1Cc1ccc(-c2ccccc2C(=O)O)cc1`, the Potency result in [1], in test [19], in test [6], in test [7], in [8] and in test [17] was “inactive” throughout. Further, the Potency entry in test [10], in test [18] and in [12] was “inactive” throughout. Further, the figures for the Potency in test [2] and in test [9] were 4.18 µM (active) and 26.4 µM (active), respectively.
`OC(CN1CCC(Cc2ccc(F)cc2)CC1)c1ccc(Cl)cc1` (centres undefined): the Potency entry in [1], in [2], in [19], in test [3], in test [15] and in test [5] was “inactive” in each case. For the same compound, the Potency entry in test [6], in test [7], in test [10] and in [11] was “inactive” throughout.
Take `CCC(=O)N[C@H]1CC[C@H](C(=O)N(C)c2ccc(-c3nc4ccccc4o3)cc2)C1`: the Potency in test [1] was 11.8 µM (active); in test [2], 20.9 µM (active); in test [3], 4.69 µM (active); in test [4] it was 7.43 µM (active); in test [7] it was 2.96 µM (active); in [9], 5.26 µM (active). Further, the Potency in test [17] is 3.72 µM (active); in test [11], 16.6 µM (active); in test [13], 8.33 µM (active). Besides, the Potency entry in [19], in test [8] and in [12] was “inactive” in each case.
With `Nc1ccc(S(=O)(=O)Nc2ccnn2-c2ccccc2)cc1`, the Potency entry in test [1], in test [14], in test [3], in test [15], in test [6] and in test [7] was “inactive” each time. Moreover, the Potency result in test [8], in test [9], in [17], in test [10], in test [11] and in [12] was “inactive” in each case.
Turning to `CNCc1ccc(-c2[nH]c3cc(F)cc4c3c2CCNC4=O)cc1`, the Potency entry in [1], in test [14], in test [3], in [7], in test [8] and in test [17] was “inactive” in each case. For the same compound, the Potency result in test [10], in test [18], in [11] and in test [12] was “inactive” each time.
For `CC(C)NCC(O)COc1ccc(COCCOC(C)C)cc1` (centres undefined), the Potency entry in test [1], in [14], in [3], in test [5], in [7] and in test [8] was “inactive” each time. Besides, the Potency result in test [9], in [10] and in test [12] was “inactive” throughout. Also, in test [16], the Potency was 7.43 µM (active).
In the case of `CC(c1cc2ccccc2s1)N(O)C(N)=O` (centres undefined), the Potency entry in test [1], in test [2], in [3], in [4], in [5] and in test [6] was “inactive” in each case. For the same compound, the Potency result in test [7], in test [8], in [9], in [17] and in test [10] was “inactive” in each case.
As to `Cc1ccc(-n2nc(C(C)(C)C)cc2NC(=O)Nc2ccc(OCCN3CCOCC3)c3ccccc23)cc1`, the Potency in test [1] is 1.18 µM (active); in [14] it was 1.05 µM (active); in [5] it was 26.4 µM (active); in test [16], 20.9 µM (active); in test [7], 0.59 µM (active); in test [9] it was 4.18 µM (active). Further, in test [13], the Potency is 2.96 µM (active). Further, the Potency result in test [8] and in test [10] was “inactive” throughout.
With `CC(=O)NC(C)c1ccc(Oc2ccc(OC(C)C)cc2)cc1` (centres undefined), the Potency was 2.96 µM (active) in test [1]; 3.72 µM (active) in [14]; 5.9 µM (active) in [3]; 16.6 µM (active) in test [16]; 18.7 µM (active) in test [6]; 10.5 µM (active) in [7]. In addition, the Potency in test [8] was 14.8 µM (active); in test [18] it was 18.7 µM (active); in test [13], 2.35 µM (active).
With `Cc1n[nH]c(C)c1Cc1sc2c(c1C(=O)N1C[C@H](O)CO1)c(=O)n(C)c(=O)n2CC(C)C`, the Potency entry in test [1], in test [14], in test [7], in [8], in test [17] and in test [11] was “inactive” in each case. For the same compound, the Potency result in [12] was “inactive”. Moreover, the Potency in [6] was 0.935 µM (active); in test [9], 11.8 µM (active); in [18] it was 16.6 µM (active).
Consider `NC(=O)c1ccc(I)c([N+](=O)[O-])c1`, for which the Potency result in test [1], in test [8], in test [10], in [18] and in test [12] was “inactive” throughout. Also, the Potency was 23.5 µM (active) in test [14], 8.33 µM (active) in test [7], 18.7 µM (active) in test [9] and 23.5 µM (active) in test [17].
